Experiment [1] deals with Peroxisome proliferator-activated receptor gamma (Homo sapiens) (UniProt P37231). As to the kind of experiment: qHTS assay to identify small molecule antagonists of the peroxisome proliferator-activated receptor gamma (PPARg) signaling pathway (AID 743191; calls by dose curve; further: nearly all actives have a fitted effect of over 30% in size; further: potency means the concentration at half of the fitted maximal effect). In a few lines: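 GeneBLAzer PPARg UAS-bla HEK293H cells carrying a UAS-driven beta-lactamase reporter were plated at 3000 cells/well, preincubated 5 h at 37C, then given compound for 17 h at 37C; LiveBLAzer B/G FRET substrate was read after 1 h at room temperature.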
(In general: In qHTS, concentration-response curves come from the screen itself.)

Experiment [2] is described as follows: qHTS assay to identify small molecule antagonists of the peroxisome proliferator-activated receptor gamma (PPARg) signaling pathway - cell viability counter screen (AID 743194). Further: nearly all actives have a fitted effect of over 55% in size. Further: potency means the concentration at half of the fitted maximal effect. The essentials: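 PPARg-UAS-bla HEK293H cells were plated, rested 5 h at 37 C, then treated with compounds plus rosiglitazone (50 nM final) for 17 h at 37 C; viability was then read by CellTiter-Glo luminescence after 30 min at room temperature.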

A short description of experiment [3]: qHTS assay for small molecule agonists of the antioxidant response element (ARE) signaling pathway (AID 743202; active means well fitted activation curve with a large enough effect in the signal ratio in the repeat runs, not every such curve was filed as active; the % refers to the signal ratio; further: potency means the concentration at half of the fitted maximal effect). In a few lines:
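Read-out: LiveBLAzer B/G FRET substrate fluorescence after 2 h at room temperature, following 16 h compound treatment at 37 C of HepG2 cells carrying an ARE-driven beta-lactamase reporter.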

Experiment [4] can be described thus: qHTS assay for small molecule agonists of the antioxidant response element (ARE) signaling pathway - cell viability counter screen (AID 743203; calls by dose curve; further: nearly all actives have a fitted effect of over 55% in size; further: potency means the concentration at half of the fitted maximal effect). In a few lines: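 Seeded at 2,000 cells/well, ARE-bla HepG2 cells were incubated 5 hrs before compound addition. After 16 hrs of treatment at 37C with 5% CO2, CellTiter-Glo reagent was added and luminescence read 30 min later.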

Experiment [5] is described as follows: qHTS assay for small molecule activators of the heat shock response signaling pathway - cell viability counter screen (AID 743209). Further: nearly all actives have a fitted effect of over 50% in size. Further: potency means the concentration at half of the fitted maximal effect. The essentials:
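First, HSE-bla HeLa cells were seeded at 1500 cells/well and kept overnight at 37 C. Next, compounds were pinned in and incubated 5 h. After the FRET substrate step, CellTiter-Glo was added and luminescence read 30 min later.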

Experiment [6] in a line: qHTS assay for small molecule activators of the heat shock response signaling pathway (AID 743210; active means well fitted activation curve with a large enough effect in the signal ratio in the repeat runs, with a control signal flat, not every such curve was filed as active; the % refers to the signal ratio; further: series mostly up to about 63 µM). In a few lines: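 HSE-bla HeLa cells (beta-lactamase reporter under heat shock response elements) were exposed to compounds for 5 h at 37 C, then loaded with LiveBLAzer B/G FRET substrate for 2.5 h at room temperature before fluorescence reading.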
Experiment [7] in a line: qHTS assay to identify small molecule that activate the aryl hydrocarbon receptor (AhR) signaling pathway - cell viability counter screen (AID 743086). Further: nearly all actives have a fitted effect of over 45% in size. Further: potency means the concentration at half of the fitted maximal effect. The essentials:
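HepG2-AhR-luc (HG2L7.5c1) cells, 4000/well, were preincubated 5 h at 37C, exposed to compound in qHTS format for 24 hr at 37C, then given CellTiter-Fluor for 30 min; viability was read as fluorescence in the reporter wells.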

Experiment [8] addresses Aryl hydrocarbon receptor (Homo sapiens) (UniProt P35869). The experiment can be described thus: qHTS assay to identify small molecule that activate the aryl hydrocarbon receptor (AhR) signaling pathway (AID 743085). Further: nearly all actives have a fitted effect of over 15% in size. Further: potency means the concentration at half of the fitted maximal effect.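 On activation: HG2L7.5c1 human HepG2 liver cells with stably integrated DRE-driven firefly reporter; series mostly up to about 70 µM.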 In a few lines: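 A multiplexed format paired cell viability (CellTiter-Fluor fluorescence) with AhR-dependent luciferase output (ONE-Glo luminescence) in the same wells of HepG2 DRE-luc cells after 24 h compound exposure at 37C.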

Experiment [9] addresses Peroxisome proliferator-activated receptor gamma (Homo sapiens) (UniProt P37231). The experiment can be described thus: qHTS assay to identify small molecule agonists of the peroxisome proliferator-activated receptor gamma (PPARg) signaling pathway (AID 743094; active means well fitted activation curve with a large enough effect in the signal ratio in the repeat runs, not every such curve was filed as active; the % refers to the signal ratio). In a few lines:
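Quantitative HTS agonist mode: stable HEK293H line with UAS-beta-lactamase reporter under PPARg control, 17 h compound exposure at 37C, fluorescence after 1 h FRET substrate loading at room temperature.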

Experiment [10] is described as follows: qHTS assay to identify aromatase inhibitors - cell viability counter screen (AID 743084).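 Further: cells stimulated with testosterone during compound exposure; nearly all actives have a fitted effect of over 55% in size.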

Records with an inconclusive call do not appear. Unmarked numbers belong to inactive results. The source made the active and inactive calls. Unless noted, the call rests on the fitted dose curve; in most records, active means well fitted curve in the direction sought with a large enough effect in the repeat runs; inconclusive means weak or mixed curves; inactive means no such curve, though single readings can be large; an effect the other way counts as inactive or inconclusive.

Chain of Peroxisome proliferator-activated receptor gamma (Homo sapiens) (P37231 whole entry, looked up): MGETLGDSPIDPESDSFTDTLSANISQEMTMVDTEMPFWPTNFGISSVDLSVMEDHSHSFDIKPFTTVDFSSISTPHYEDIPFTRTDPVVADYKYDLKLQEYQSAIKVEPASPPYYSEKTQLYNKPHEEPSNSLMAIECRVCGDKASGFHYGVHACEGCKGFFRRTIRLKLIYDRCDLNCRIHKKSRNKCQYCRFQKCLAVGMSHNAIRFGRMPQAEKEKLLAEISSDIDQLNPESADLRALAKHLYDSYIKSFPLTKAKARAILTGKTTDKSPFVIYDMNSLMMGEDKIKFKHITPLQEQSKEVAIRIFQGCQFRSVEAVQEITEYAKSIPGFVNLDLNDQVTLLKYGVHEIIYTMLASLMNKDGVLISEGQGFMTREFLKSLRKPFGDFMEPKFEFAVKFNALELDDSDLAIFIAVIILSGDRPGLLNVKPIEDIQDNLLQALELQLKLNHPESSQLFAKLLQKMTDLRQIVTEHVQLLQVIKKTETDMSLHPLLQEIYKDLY
Chain of Aryl hydrocarbon receptor (Homo sapiens) (P35869 whole entry, looked up): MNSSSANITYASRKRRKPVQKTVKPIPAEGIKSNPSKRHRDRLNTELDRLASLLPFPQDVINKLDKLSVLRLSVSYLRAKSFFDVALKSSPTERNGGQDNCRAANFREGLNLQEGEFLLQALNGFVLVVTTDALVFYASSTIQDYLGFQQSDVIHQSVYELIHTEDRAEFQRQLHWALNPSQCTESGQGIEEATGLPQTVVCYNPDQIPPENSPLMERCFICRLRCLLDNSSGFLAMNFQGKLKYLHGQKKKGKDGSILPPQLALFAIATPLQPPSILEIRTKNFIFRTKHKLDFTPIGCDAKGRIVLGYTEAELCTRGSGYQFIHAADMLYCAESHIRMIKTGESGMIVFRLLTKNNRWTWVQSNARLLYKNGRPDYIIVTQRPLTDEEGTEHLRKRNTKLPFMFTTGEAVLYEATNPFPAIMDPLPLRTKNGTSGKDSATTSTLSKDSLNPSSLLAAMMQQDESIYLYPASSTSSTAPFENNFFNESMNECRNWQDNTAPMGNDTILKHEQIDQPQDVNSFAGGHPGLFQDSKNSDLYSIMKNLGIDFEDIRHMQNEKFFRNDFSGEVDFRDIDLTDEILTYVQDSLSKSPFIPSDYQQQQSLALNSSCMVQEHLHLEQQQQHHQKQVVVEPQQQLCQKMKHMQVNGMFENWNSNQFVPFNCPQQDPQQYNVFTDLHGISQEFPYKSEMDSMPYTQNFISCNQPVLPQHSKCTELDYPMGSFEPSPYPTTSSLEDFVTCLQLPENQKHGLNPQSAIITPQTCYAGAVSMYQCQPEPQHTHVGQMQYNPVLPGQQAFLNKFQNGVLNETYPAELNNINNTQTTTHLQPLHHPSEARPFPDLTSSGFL

Turning to `CCOc1ncc(F)c(=O)[nH]1`, the Potency entry in experiment [1], in experiment [2], in experiment [3], in experiment [4] and in experiment [5] was “inactive” in each case.
On to `CCNc1nc(N)nc(Cl)n1`, for which the Potency result in experiment [2], in experiment [3], in experiment [4], in [5] and in experiment [6] was “inactive” throughout.
Turning to `COC(=O)Nc1nc2ccc(C(=O)C3CC3)cc2[nH]1`, the Potency result in [2] and in experiment [5] was “inactive” throughout.
In the case of `CCC(=O)OCc1ccc(OC)cc1`, the Potency entry in [7], in [2], in experiment [4] and in experiment [5] was “inactive” throughout.
As to `CC(=O)N[C@@H](Cc1ccc(O)cc1)C(=O)O`, the Potency entry in [7], in [2], in experiment [3], in experiment [5] and in experiment [6] was “inactive” throughout.
On to `CCOC(=O)N1CCC(Nc2ccc(Cl)cc2N)CC1`, for which the Potency result in [2] and in experiment [5] was “inactive” each time. In experiment [3], the Potency is 7.5 µM (active).
As for `Cc1oc(=O)oc1COC(=O)[C@@H]1N2C(=O)[C@@H](NC(=O)[C@H](N)c3ccccc3)[C@H]2SC1(C)C`, the Potency entry in experiment [1], in experiment [2], in experiment [3], in experiment [4], in experiment [5] and in experiment [6] was “inactive” throughout.
As to `COC1CCC=CO1` (configuration not stated), the Potency result in experiment [8], in experiment [7], in experiment [2], in experiment [3], in experiment [5] and in experiment [6] was “inactive” throughout. Further, the compound was called inactive in [9].
As to `CCCCCCCC(=O)Oc1c(Br)cc(C#N)cc1Br`, the Potency entry in experiment [7] and in experiment [3] was “inactive” each time. For the same compound, the Potency in [1] is 34.5 µM (active).
In the case of `Nc1ccc(N=Nc2ccc(N)cc2)cc1`, the Potency entry in experiment [8], in experiment [4] and in experiment [5] was “inactive” in each case. The result in experiment [9] was inactive. Moreover, in experiment [3], the Potency was 2.43 µM (active).
With `Cc1ccc2c(c1[N+](=O)[O-])C(=O)c1ccccc1C2=O`, the Potency in experiment [8] was 30 µM (active); in experiment [3], 6.73 µM (active). Further, the Potency result in experiment [7], in [2], in experiment [5] and in experiment [6] was “inactive” in each case.
For the compound `O=C(O)c1cccc(Oc2ccccc2)c1`, the Potency result in [7], in [1], in experiment [2], in experiment [3], in experiment [4] and in experiment [5] was “inactive” throughout.
For the compound `CCCCCCCC/C=C/C(=O)O`, the Potency entry in experiment [2], in experiment [3], in experiment [5] and in experiment [6] was “inactive” each time.
Turning to `O=C(CCS)OCC(COC(=O)CCS)(COC(=O)CCS)COC(=O)CCS`, the Potency entry in experiment [8] and in [7] was “inactive” each time. Besides, the compound was called inactive in [9].
As to `CC(=O)OCC(=O)[C@@]1(OC(C)=O)[C@@H](C)C[C@H]2[C@@H]3C[C@H](F)C4=CC(=O)C=C[C@]4(C)[C@@]3(F)[C@@H](O)C[C@@]21C`, the Potency result in [8], in [7], in [2], in [4], in experiment [5] and in [6] was “inactive” each time. The compound was classed as inactive in experiment [9].
As for `CCO[Si](C)(CCCOCC1CO1)OCC` (configuration not stated), the Potency entry in [8], in experiment [7], in experiment [2], in experiment [4] and in [5] was “inactive” each time. Further, the compound was called inactive in [9].
For the compound `CN(C)CC/C=C1\c2ccccc2Sc2ccc(Cl)cc21`, the Potency entry in experiment [8], in [5] and in experiment [6] was “inactive” in each case. Further, the outcome in [9] was inactive.
As to `Cc1ccccc1S(N)(=O)=O`, the Potency result in experiment [7], in [2], in [4] and in experiment [5] was “inactive” throughout.
On to `CCCCOCCOC(=O)c1cccnc1`, for which the Potency entry in [1], in experiment [2], in [3], in [4], in [5] and in experiment [6] was “inactive” in each case.
As for `SCCc1cnccn1`, the Potency entry in experiment [10], in experiment [1] and in experiment [2] was “inactive” each time.
Take `COc1ccc(-n2nc(C(F)F)cc2-c2ccc(S(C)=O)cc2)cc1` (configuration not stated): the Potency result in experiment [8], in experiment [7], in experiment [1], in [2], in experiment [3] and in experiment [4] was “inactive” each time. Moreover, the Potency entry in experiment [5] was “inactive”. Also, the call in experiment [9] was inactive.
For `C=C(C)c1ccccc1`, the Potency entry in [7], in [2], in experiment [3], in experiment [4], in experiment [5] and in experiment [6] was “inactive” in each case.
Turning to `CC/C=C\C/C=C\C/C=C\CCCCCCCC(=O)OCC`, the Potency result in experiment [8], in experiment [7], in experiment [2], in [4] and in [5] was “inactive” in each case.
For `COc1ccc(-c2cc(=S)ss2)cc1`, the Potency in experiment [8] is 29.8 µM (active); in experiment [3] it was 13.3 µM (active). In addition, the Potency result in experiment [1], in experiment [2] and in experiment [5] was “inactive” in each case.
Regarding `CNS(=O)(=O)c1cc(C(=O)N2CCC(CCN3C4CCC3CC(n3c(C)nc5ccccc53)C4)(c3cccc(F)c3)CC2)c(Cl)cc1F` (configuration not stated), the Potency result in experiment [8] and in experiment [5] was “inactive” in each case.
On to `COc1cc(NCc2ccc3nc(N)nc(N)c3c2C)cc(OC)c1OC`, for which the results for the Potency in experiment [8], in experiment [7] and in experiment [4] were 29.8 µM (active), 29.8 µM (active) and 0.0376 µM (active), respectively. Besides, the Potency entry in experiment [5] and in [6] was “inactive” each time.
Regarding `Cc1cc(CCCOc2c(C)cc(-c3noc(C(F)(F)F)n3)cc2C)on1`, the Potency entry in [1], in experiment [2], in experiment [4] and in experiment [6] was “inactive” each time.
Turning to `Oc1cccc2[nH]ccc12`, the Potency result in experiment [1], in experiment [2], in experiment [4], in experiment [5] and in [6] was “inactive” each time.
For `CCOC(=O)Oc1ccc(CCNC(=O)[C@H](CCSC)NC(C)=O)cc1OC(=O)OCC`, the Potency result in experiment [1], in [2], in [3], in experiment [5] and in experiment [6] was “inactive” in each case.
For `CO[C@@H]1[C@@H](OC)[C@H](C)[C@@](O)(CC(=O)O)O[C@H]1[C@H](C)[C@H]1O[C@@]2(CC[C@@](C)([C@H]3CC[C@@](C)([C@@H]4O[C@@H]([C@H]5O[C@](C)(O)[C@H](C)C[C@@H]5C)C[C@@H]4OC4C[C@H](OC)[C@@H](OC)[C@H](C)O4)O3)O2)C[C@H](O)[C@H]1C` (some centres not stated), the Potency entry in experiment [8] and in experiment [6] was “inactive” throughout. The call in experiment [9] was inactive. Besides, the figures for the Potency in experiment [2] and in experiment [5] were 8.41 µM (active) and 11.9 µM (active), respectively.
As to `O[C@@H](CNC[C@H](O)[C@H]1CCc2cc(F)ccc2O1)[C@@H]1CCc2cc(F)ccc2O1`, the Potency entry in [8], in experiment [5] and in experiment [6] was “inactive” each time. The values for the Potency in experiment [7], in experiment [2] and in experiment [4] were 26.6 µM (active), 29.8 µM (active) and 21.1 µM (active), respectively.
For `CCN(CC)C(=O)/C(C#N)=C/c1cc(O)c(O)c([N+](=O)[O-])c1`, the Potency entry in [8], in experiment [7], in [1], in [2], in experiment [4] and in experiment [5] was “inactive” throughout.
Take `CC(CCc1ccc(O)cc1)NCCc1ccc(O)c(O)c1` (configuration not stated): the Potency entry in experiment [1] and in [2] was “inactive” in each case.
Regarding `O=C(O)/C=C/c1ccc(O)c(O)c1`, the Potency result in [8], in experiment [7], in experiment [2], in experiment [4] and in experiment [5] was “inactive” in each case. The call in [9] was inactive.
On to `C=CCOC(=O)COCCC(C)C`, for which the Potency result in experiment [8], in [7], in experiment [1], in experiment [2], in experiment [4] and in experiment [5] was “inactive” throughout. Further, in [6], the Potency result is “inactive”. The call in experiment [9] was inactive.

These data come from PubChem BioAssay (Tox21).
